{
  "source": "PubChem BioAssay (EPA / NIEHS)",
  "note": "Inconclusive results are not listed. The source made the active and inactive calls. Rule for the calls, unless noted: active = hit-call score of the fitted dose curve at least 0.9, where 1 is the maximum; inconclusive = response in the unintended direction; inactive = score below 0.9.",
  "data": [
    {"system": "not listed separately", "assay": "ATG_M_06_TRANS: Attagene TRANS-FACTORIAL HepG2 Assay for M06 Transcription Factor (Internal Marker) (AID 2282983);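 note: reporter transcript level by RT-PCR then capillary electrophoresis fluorescence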", "details": "HepG2 Attagene TRANS M06 internal marker reporter", "summary_of_the_method": "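Internal-marker background readout from a multiplexed TRANS reporter system in HepG2; 24 h dosing; mRNA induction quantified by RT-PCR plus capillary electrophoresis fluorescence; DMSO as negative control and baseline.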", "values": [
      {"smiles": "Cc1ccc(OP(=O)(Oc2ccc(C)cc2)Oc2ccc(C)cc2)cc1", "note": "(tested in a mixture with another compound)", "outcome": "inactive"},
      {"smiles": "CCC(C)c1cc(C(C)(C)C)cc(-n2nc3ccccc3n2)c1O", "note": "(stereo not drawn)", "outcome": "inactive"},
      {"smiles": "CC(=O)/C=C/c1ccccc1", "outcome": "inactive"},
      {"smiles": "c1ccc(P(c2ccccc2)c2ccccc2)cc1", "outcome": "inactive"},
      {"smiles": "CCOC(=O)COc1ccc(Cl)cc1Cl", "outcome": "inactive"},
      {"smiles": "CCN(CC)C(=S)S", "outcome": "inactive"},
      {"smiles": "N#Cc1cccc(C#N)c1", "outcome": "inactive"},
      {"smiles": "O=C1Nc2ccc(Cl)cc2C(c2ccccc2)=NC1O", "note": "(stereo not drawn)", "outcome": "inactive"},
      {"smiles": "N#CC(c1ccccc1)c1ccccc1", "outcome": "inactive"},
      {"smiles": "C[N+](C)=CCl", "outcome": "inactive"}
    ]},
    {"system": "not listed separately", "assay": "ATG_M_32_TRANS: Attagene TRANS-FACTORIAL HepG2 Assay for M32 Transcription Factor (Internal Marker) (AID 2282984);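 note: transcript level of a background control reporter unit measured by RT-PCR and capillary electrophoresis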", "details": "HepG2 Attagene TRANS M32 internal marker reporter", "summary_of_the_method": "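HepG2 cells transiently transfected with GAL4-UAS reporter units, dosed for 24 hours. Reporter mRNA quantified by RT-PCR, 6-FAM labelling, HpaI digestion and capillary electrophoresis; internal-marker signal fitted upward relative to DMSO.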", "values": [
      {"smiles": "O=C1C(Cl)=C(Cl)C(=O)C(Cl)=C1Cl", "outcome": "inactive"},
      {"smiles": "COc1cc(OC)c(OC)cc1C=O", "outcome": "inactive"},
      {"smiles": "CC(C)(c1cc(Cl)c(O)c(Cl)c1)c1cc(Cl)c(O)c(Cl)c1", "outcome": "inactive"},
      {"smiles": "[N-]=[N+]=CC(=O)OC[C@H](N)C(=O)O", "outcome": "inactive"},
      {"smiles": "COCC(=O)N(c1c(C)cccc1C)N1CCOC1=O", "outcome": "inactive"},
      {"smiles": "CC(C)CCCCCCCOP(=O)(Oc1ccccc1)Oc1ccccc1", "outcome": "inactive"},
      {"smiles": "CCC1CCC(=O)O1", "note": "(stereo not drawn)", "outcome": "inactive"},
      {"smiles": "C=COCCCl", "outcome": "inactive"},
      {"smiles": "CC(Cc1ccc(C(C)(C)C)cc1)CN1C[C@@H](C)O[C@@H](C)C1", "note": "(stereo partly drawn)", "outcome": "inactive"},
      {"smiles": "CCOC(=O)N(C)N=O", "outcome": "inactive"},
      {"smiles": "O=CNC(N1CCN(C(NC=O)C(Cl)(Cl)Cl)CC1)C(Cl)(Cl)Cl", "note": "(stereo not drawn)", "outcome": "inactive"},
      {"smiles": "CCC[N+](=O)[O-]", "outcome": "inactive"},
      {"smiles": "CC(C)(O)C#N", "outcome": "inactive"},
      {"smiles": "CC(C)C#N", "outcome": "inactive"},
      {"smiles": "CCCCCc1cc(O)cc(O)c1", "outcome": "inactive"},
      {"smiles": "c1ccc(Nc2ccc3ccccc3c2)cc1", "outcome": "inactive"},
      {"smiles": "CSc1nc(N=[N+]=[N-])nc(NC(C)C)n1", "outcome": "inactive"},
      {"smiles": "CC=Cc1ccc2c(c1)OCO2", "outcome": "inactive"},
      {"smiles": "ClC1=C(Cl)[C@]2(Cl)[C@@H]3[C@@H](Cl)[C@H](Cl)C[C@@H]3[C@@]1(Cl)C2(Cl)Cl", "outcome": "inactive"},
      {"smiles": "O=S(=O)(c1ccccc1)c1ccccc1", "outcome": "inactive"},
      {"smiles": "CCC(C)c1cc(C(C)(C)C)cc(-n2nc3ccccc3n2)c1O", "note": "(stereo not drawn)", "outcome": "inactive"},
      {"smiles": "CC1(C)C(=O)NC(=O)NC1=O", "outcome": "inactive"},
      {"smiles": "CC(=O)/C=C/c1ccccc1", "outcome": "inactive"},
      {"smiles": "c1ccc(P(c2ccccc2)c2ccccc2)cc1", "outcome": "inactive"},
      {"smiles": "CCOC(=O)COc1ccc(Cl)cc1Cl", "outcome": "inactive"},
      {"smiles": "CCN(CC)C(=S)S", "outcome": "inactive"},
      {"smiles": "N#Cc1cccc(C#N)c1", "outcome": "inactive"}
    ]},
    {"molecular_target": "Nuclear receptor subfamily 4 group A member 2 (Homo sapiens) (UniProt P43354)", "sequence (P43354 whole entry, looked up, the tested form may be a part)": "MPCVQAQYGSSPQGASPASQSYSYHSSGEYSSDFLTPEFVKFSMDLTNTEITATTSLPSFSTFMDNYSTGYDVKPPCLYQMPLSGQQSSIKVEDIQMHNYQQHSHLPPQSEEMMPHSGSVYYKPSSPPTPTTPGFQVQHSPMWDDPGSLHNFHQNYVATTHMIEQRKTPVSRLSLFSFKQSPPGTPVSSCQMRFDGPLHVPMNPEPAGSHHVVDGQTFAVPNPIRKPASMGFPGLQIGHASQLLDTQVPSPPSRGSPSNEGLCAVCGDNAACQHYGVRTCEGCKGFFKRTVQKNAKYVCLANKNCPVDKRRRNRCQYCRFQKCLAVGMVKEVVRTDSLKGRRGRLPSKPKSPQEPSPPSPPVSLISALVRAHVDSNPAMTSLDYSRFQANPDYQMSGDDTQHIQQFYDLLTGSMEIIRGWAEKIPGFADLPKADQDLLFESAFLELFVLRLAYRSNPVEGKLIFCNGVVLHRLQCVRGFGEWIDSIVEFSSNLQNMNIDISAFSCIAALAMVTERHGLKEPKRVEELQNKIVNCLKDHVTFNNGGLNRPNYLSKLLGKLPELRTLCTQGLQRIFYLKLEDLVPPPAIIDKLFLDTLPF", "assay": "ATG_NURR1_TRANS: Attagene TRANS-FACTORIAL HepG2 Assay for human Nuclear Receptor Related Protein 1 (NURR1) (AID 2282985)", "details": "HepG2 Attagene TRANS reporter, mRNA readout", "summary_of_the_method": "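HepG2 cells transiently transfected with NURR1-Gal4 chimera and GAL4-UAS reporter units; after 24 hr compound exposure, reporter mRNA quantified by RT-PCR and capillary electrophoresis; gain of signal fitted against DMSO.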", "values": [
      {"smiles": "O=C1C(Cl)=C(Cl)C(=O)C(Cl)=C1Cl", "outcome": "inactive"},
      {"smiles": "CC1CCC(=O)O1", "note": "(stereo not drawn)", "outcome": "inactive"},
      {"smiles": "COc1cc(OC)c(OC)cc1C=O", "outcome": "inactive"},
      {"smiles": "C[N+](C)(C)CC(=O)[O-]", "outcome": "inactive"},
      {"smiles": "CC(C)(c1cc(Cl)c(O)c(Cl)c1)c1cc(Cl)c(O)c(Cl)c1", "AC50": "47.9 µM (active)"},
      {"smiles": "[N-]=[N+]=CC(=O)OC[C@H](N)C(=O)O", "outcome": "inactive"},
      {"smiles": "CC(C)CCCCCCCOP(=O)(Oc1ccccc1)Oc1ccccc1", "AC50": "26.6 µM (active)"},
      {"smiles": "CC[N+](=O)[O-]", "outcome": "inactive"},
      {"smiles": "CC(Cc1ccc(C(C)(C)C)cc1)CN1C[C@@H](C)O[C@@H](C)C1", "note": "(stereo partly drawn)", "AC50": "33.4 µM (active)"},
      {"smiles": "[Cl-].[Cl-].[Cl-].[Yb+3]", "outcome": "inactive"},
      {"smiles": "O=CNC(N1CCN(C(NC=O)C(Cl)(Cl)Cl)CC1)C(Cl)(Cl)Cl", "note": "(stereo not drawn)", "outcome": "inactive"},
      {"smiles": "CC(C)(O)C#N", "outcome": "inactive"},
      {"smiles": "S=c1[nH]c2ccccc2[nH]1", "outcome": "inactive"},
      {"smiles": "CCCCCc1cc(O)cc(O)c1", "outcome": "inactive"},
      {"smiles": "c1ccc(Nc2ccc3ccccc3c2)cc1", "outcome": "inactive"},
      {"smiles": "CC=Cc1ccc2c(c1)OCO2", "outcome": "inactive"},
      {"smiles": "CCC(C)c1cc(C(C)(C)C)cc(-n2nc3ccccc3n2)c1O", "note": "(stereo not drawn)", "outcome": "inactive"},
      {"smiles": "CC1(C)C(=O)NC(=O)NC1=O", "outcome": "inactive"},
      {"smiles": "CC(=O)/C=C/c1ccccc1", "outcome": "inactive"},
      {"smiles": "CCN(CC)C(=S)S", "outcome": "inactive"},
      {"smiles": "N#CC(c1ccccc1)c1ccccc1", "outcome": "inactive"}
    ]},
    {"molecular_target": "Transcriptional activator Myb (Homo sapiens) (UniProt P10242)", "sequence (P10242 whole entry, looked up)": "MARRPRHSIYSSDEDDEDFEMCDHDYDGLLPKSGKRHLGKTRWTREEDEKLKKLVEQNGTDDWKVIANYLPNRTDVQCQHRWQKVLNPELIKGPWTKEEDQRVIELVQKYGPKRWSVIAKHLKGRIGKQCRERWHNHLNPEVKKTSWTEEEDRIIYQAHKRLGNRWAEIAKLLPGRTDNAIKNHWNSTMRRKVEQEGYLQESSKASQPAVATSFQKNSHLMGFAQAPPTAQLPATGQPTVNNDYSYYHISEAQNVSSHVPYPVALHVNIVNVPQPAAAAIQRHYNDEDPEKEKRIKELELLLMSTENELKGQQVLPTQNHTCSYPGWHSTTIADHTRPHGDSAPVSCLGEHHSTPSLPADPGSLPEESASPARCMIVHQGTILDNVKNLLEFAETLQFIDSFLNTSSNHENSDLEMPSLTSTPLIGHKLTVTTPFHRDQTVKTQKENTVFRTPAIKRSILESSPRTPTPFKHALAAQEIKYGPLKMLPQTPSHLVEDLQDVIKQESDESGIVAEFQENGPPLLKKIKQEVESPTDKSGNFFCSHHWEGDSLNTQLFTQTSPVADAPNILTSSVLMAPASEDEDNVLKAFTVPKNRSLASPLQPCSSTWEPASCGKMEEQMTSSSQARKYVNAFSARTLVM", "assay": "ATG_Myb_CIS: Attagene CIS-FACTORIAL HepG2 Assay for human Myeloblastosis (Myb) Proto-Oncogene Transcription Factor (AID 2282986; active = hit-call score of the fitted dose curve at least 0.9, where 1 is the maximum; inactive = score below 0.9)", "details": "HepG2 Attagene CIS-FACTORIAL Myb reporter transcription; actives raise or lower the signal", "summary_of_the_method": "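HepG2, transient MRTU transfection (cis-element promoters, endogenous TF activity), 24 h compound exposure. Readout: reporter mRNA via RT-PCR, 6-FAM labeling, HpaI digest, capillary electrophoresis. Gain/loss fit vs DMSO.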", "values": [
      {"smiles": "O=C1C(Cl)=C(Cl)C(=O)C(Cl)=C1Cl", "outcome": "inactive"},
      {"smiles": "N#CCCCCC#N", "outcome": "inactive"},
      {"smiles": "CC1CCC(=O)O1", "note": "(stereo not drawn)", "outcome": "inactive"},
      {"smiles": "COc1cc(OC)c(OC)cc1C=O", "outcome": "inactive"},
      {"smiles": "CC(C)c1ccc(O)cc1", "outcome": "inactive"},
      {"smiles": "C[N+](C)(C)CC(=O)[O-]", "outcome": "inactive"},
      {"smiles": "CC(C)(c1cc(Cl)c(O)c(Cl)c1)c1cc(Cl)c(O)c(Cl)c1", "AC50": "47.8 µM (active)"},
      {"smiles": "O=C(NCNC(=O)NC1C(=O)NC(=O)N1CO)NC1C(=O)NC(=O)N1CO", "note": "(stereo not drawn)", "outcome": "inactive"},
      {"smiles": "[N-]=[N+]=CC(=O)OC[C@H](N)C(=O)O", "outcome": "inactive"},
      {"smiles": "COCC(=O)N(c1c(C)cccc1C)N1CCOC1=O", "outcome": "inactive"},
      {"smiles": "CC(C)CCCCCCCOP(=O)(Oc1ccccc1)Oc1ccccc1", "outcome": "inactive"},
      {"smiles": "CCC1CCC(=O)O1", "note": "(stereo not drawn)", "outcome": "inactive"},
      {"smiles": "C=COCCCl", "outcome": "inactive"},
      {"smiles": "C=CCN(CC=C)C(=O)C(Cl)Cl", "outcome": "inactive"},
      {"smiles": "CC[N+](=O)[O-]", "outcome": "inactive"},
      {"smiles": "CC(Cc1ccc(C(C)(C)C)cc1)CN1C[C@@H](C)O[C@@H](C)C1", "note": "(stereo partly drawn)", "outcome": "inactive"},
      {"smiles": "[Cl-].[Cl-].[Cl-].[Yb+3]", "outcome": "inactive"},
      {"smiles": "CCOC(=O)N(C)N=O", "outcome": "inactive"},
      {"smiles": "O=CNC(N1CCN(C(NC=O)C(Cl)(Cl)Cl)CC1)C(Cl)(Cl)Cl", "note": "(stereo not drawn)", "outcome": "inactive"},
      {"smiles": "CCC[N+](=O)[O-]", "outcome": "inactive"},
      {"smiles": "CC(C)(O)C#N", "outcome": "inactive"},
      {"smiles": "CC(C)C#N", "outcome": "inactive"},
      {"smiles": "S=c1[nH]c2ccccc2[nH]1", "outcome": "inactive"},
      {"smiles": "CCCCCc1cc(O)cc(O)c1", "outcome": "inactive"},
      {"smiles": "c1ccc(Nc2ccc3ccccc3c2)cc1", "outcome": "inactive"},
      {"smiles": "CSc1nc(N=[N+]=[N-])nc(NC(C)C)n1", "outcome": "inactive"},
      {"smiles": "CC=Cc1ccc2c(c1)OCO2", "outcome": "inactive"},
      {"smiles": "Cc1ccc(OP(=O)(Oc2ccc(C)cc2)Oc2ccc(C)cc2)cc1", "note": "(tested in a mixture with another compound)", "outcome": "inactive"},
      {"smiles": "ClC1=C(Cl)[C@]2(Cl)[C@@H]3[C@@H](Cl)[C@H](Cl)C[C@@H]3[C@@]1(Cl)C2(Cl)Cl", "outcome": "inactive"},
      {"smiles": "O=S(=O)(c1ccccc1)c1ccccc1", "outcome": "inactive"},
      {"smiles": "CCC(C)c1cc(C(C)(C)C)cc(-n2nc3ccccc3n2)c1O", "note": "(stereo not drawn)", "outcome": "inactive"},
      {"smiles": "CC1(C)C(=O)NC(=O)NC1=O", "outcome": "inactive"},
      {"smiles": "CC(=O)/C=C/c1ccccc1", "outcome": "inactive"},
      {"smiles": "c1ccc(P(c2ccccc2)c2ccccc2)cc1", "outcome": "inactive"},
      {"smiles": "CCOC(=O)COc1ccc(Cl)cc1Cl", "outcome": "inactive"},
      {"smiles": "CCN(CC)C(=S)S", "outcome": "inactive"},
      {"smiles": "N#Cc1cccc(C#N)c1", "outcome": "inactive"},
      {"smiles": "O=C1Nc2ccc(Cl)cc2C(c2ccccc2)=NC1O", "note": "(stereo not drawn)", "outcome": "inactive"},
      {"smiles": "N#CC(c1ccccc1)c1ccccc1", "outcome": "inactive"},
      {"smiles": "C[N+](C)=CCl", "outcome": "inactive"}
    ]}
  ]
}
